Source: PubChem
FH mod: Identification of activators of human fumarate hydratase by quantitative high-throughput screening; AID 1347055, 2019; Fumarate hydratase, mitochondrial (Homo sapiens), P07954; 54,000 tested, 0.22% active; FH coupled MDH/diaphorase resazurin fluorescence, 15 min; Potency, µM (highest dose often 79.9 µM), inactives show top-dose activity change, negative = inhibition, hits mostly inhibitors; note: the screen sought activators but most active calls are inhibition curves; nearly all actives have a fitted effect of over 45% in size
Target sequence (P07954 whole entry, looked up): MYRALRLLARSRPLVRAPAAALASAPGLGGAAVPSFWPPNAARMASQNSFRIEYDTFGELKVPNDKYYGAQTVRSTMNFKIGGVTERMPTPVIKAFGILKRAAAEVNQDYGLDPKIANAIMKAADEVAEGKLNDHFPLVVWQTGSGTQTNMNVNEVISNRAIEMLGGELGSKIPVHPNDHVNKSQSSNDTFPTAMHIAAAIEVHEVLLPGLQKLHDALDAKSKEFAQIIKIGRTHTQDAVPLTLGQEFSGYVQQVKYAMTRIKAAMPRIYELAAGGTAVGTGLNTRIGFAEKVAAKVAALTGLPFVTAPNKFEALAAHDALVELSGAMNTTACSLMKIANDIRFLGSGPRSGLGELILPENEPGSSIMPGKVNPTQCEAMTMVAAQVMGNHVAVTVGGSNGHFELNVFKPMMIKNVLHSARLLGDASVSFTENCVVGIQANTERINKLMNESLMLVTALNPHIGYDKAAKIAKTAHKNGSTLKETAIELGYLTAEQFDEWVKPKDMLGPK
NTMT1 inhibitor: blocks human N-terminal methyltransferase 1 activity | Potency, µM (titrated, usually from 114 µM), without a hit: at the top dose activity change, negative = inhibition, usual class: inhibitors | NTMT1 MTase-Glo SAH luminescence, purified enzyme | 59,000 tested, 2.5% active | AID 1645870 | Q9BV86;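 note: plate controls were DMSO vehicle for no effect and no enzyme for full effect; nearly all actives have a fitted effect of over 65% in size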
Target sequence (Q9BV86 whole entry, looked up): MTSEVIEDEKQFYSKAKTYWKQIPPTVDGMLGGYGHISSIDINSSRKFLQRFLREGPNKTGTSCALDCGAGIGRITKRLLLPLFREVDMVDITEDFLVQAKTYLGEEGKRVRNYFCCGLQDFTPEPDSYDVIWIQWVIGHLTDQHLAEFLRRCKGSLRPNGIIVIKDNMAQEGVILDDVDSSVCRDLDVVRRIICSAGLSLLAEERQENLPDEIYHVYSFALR
p53null 39C kill: kills p53 null cells at the nonpermissive temperature; H1299 p53-null (neo) cells, 39C, ATPlite viability, 24 h; Potency, µM (series often up to 46.1 µM), for the others: at the top dose activity, negative = cell killing, hits mostly cytotoxic; 55,000 tested, 0.97% active; AID 904;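 note: 0% = DMSO only and -100% = full killing by 100 µM tamoxifen; nearly all actives have a fitted effect of over 50% in size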
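H1299 lung cancer cells, p53-null (H1299-neo) or expressing p53 A138V (H1299-p53A138V), were plated overnight at 37C, then exposed to compounds at up to 46 uM for 24 hr at 39C. Viability was read by ATP-based luminescence.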
p53null 32C kill: kills p53 null cells at the permissive temperature | H1299-neo p53 null cells, ATP luminescence, 24 h, 32C | Potency, µM (series often up to 46.1 µM), for the others: at the highest dose activity change, negative = cytotoxicity, usual class: cytotoxic | 55,000 tested, 0.62% active;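 note: 0% = DMSO only and -100% = full killing by 100 µM tamoxifen; nearly all actives have a fitted effect of over 55% in size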
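ATP-content luminescence in p53-null H1299-neo cells after 24 h compound exposure (up to 46 uM) at 32C permissive temperature; 0% and 100% killing set by DMSO and 100 uM tamoxifen; Hill-equation AC50.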
OvCa metastasis: ovarian cancer metastasis inhibition, 3D TME model. Potency, µM (top dose mostly 45.8 µM), for the others: at the highest dose activity change, negative = inhibition, actives largely listed as inhibitors. SKOV3ip1-GFP adhesion/invasion on 3D omental model, fluorescence. AID 1963576. 46,000 tested, 0.1% active;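 note: plate controls were DMSO wells for no effect and tomatine positive control wells for full effect; nearly all actives have a fitted effect of over 65% in size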
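A 3D layer of primary human omental fibroblasts, mesothelial cells, fibronectin and collagen I, grown 48 hr, received SKOV3ip1-GFP cells in serum-free medium plus compounds at 0.36-46 umol/L. After 2 hr RT and 16 hr 37 C, fixed adherent GFP cells were counted; normalized to DMSO and tomatine.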
* marks the source's active call; other numbers are inactive results; i = inactive; ? = inconclusive; . = not tested or not shown; ! = not confirmed by another sample; [ ] = dose if it differs, or a comment. Only a selection was taken, and hits are over-represented in it overall. Calls come from the whole dose curve; as a rule, active = well fitted curve in the direction sought with a large enough effect; inconclusive = small, poorly fitted or top-dose-only effect, or another doubt; inactive = no such curve, though single readings can be large; an effect the other way counts as inactive or inconclusive. Unless noted, % is set by controls: 0 for no effect and ±100 for the full control effect; potency is the fitted concentration of half-maximal effect.

SMILES	FH mod	NTMT1 inhibitor	p53null 39C kill	p53null 32C kill	OvCa metastasis
CCOC(=O)c1nnc(N[S+](=O)([O-])c2ccc(NC(=O)Cc3ccc(Cl)c(Cl)c3)cc2)s1	.	79.4µM*	.	.	.
CCN(CC)Cc1ccc(C(=O)N(CCc2ccccc2OC)[C@@H]2CCNC2)cc1	-3.3%[53.3 µM]	0.1%[29.8 µM]	.	.	.
Nc1ncnc2c1c(-c1cccc(OCc3ccccc3)c1)cn2C1CC(CN2CCC2)C1 (centres undefined)	-16.3%	10µM*!	.	.	3.0%
Cc1cnc(NC(=O)CSc2nnc(-c3ccccc3)o2)s1	.	.	14.1µM*	?	.
CC(C)[N+](C)(C)CC(O)COc1cccc2ccccc12 (centres undefined)	-1.1%[53.3 µM]	8.91µM*	.	.	.
Cc1cccc(-n2ncc3c(NC4CCCC4)ncnc32)c1	-5.4%	?	36.0%	12.6µM*	?
COc1ccc(Cl)c(Nc2ncnc3cc(OCC4CCN(C)CC4)c(OC)cc23)c1	-2.4%	28.2µM*	.	.	.
FC(F)(F)c1cccc(CSc2nc3ncc(Br)cc3[nH]2)c1	.	-3.9%	.	.	.
COc1ccc(-c2nc3ccc(C4=NNC(=O)CC4C)cc3[nH]2)cc1 (centres undefined)	-0.9%	?	.	.	13.5%
Cc1cc(C(C)(C)C)c(O)c(C(C)(C)C)c1	-2.6%[53.3 µM]	32.5%[57.5 µM]	.	.	.
Cc1ccc(-c2nc3nc(C)cc(N4CCN(c5cccc(C)c5)C(C)C4)n3n2)cc1 (centres undefined)	?	-1.8%	20µM*	1.7%	91.6%
O=C1NC(=O)C(c2cnc3ccccn23)=C1c1cn2c3c(cc(F)cc13)CN(C(=O)N1CCCCC1)CC2	-9.3%	27µM*!	.	.	.
Cc1cc(NS(=O)(=O)c2ccc(NC(=O)Cc3ccc(C)c(F)c3)cc2)no1	.	11.8%	.	.	.
CSc1ccc(CCNC(=O)C(C)n2nc(C)c3sc4ccccc4c3c2=O)cc1 (centres undefined)	3.5%	22.4%	12.6µM*	?	5.4%
Cc1cccc(-c2nc(SCCCOc3ccc(Cl)c(C)c3)n3[nH]c(=O)cc3n2)c1	-19.5%	6.2%	8.5%	1.4%	-8.3%
Nc1ccc2nc(-c3ccc(O)cc3)sc2c1	-17.3%	31.6µM*	1.26µM*	2.51µM*	0.4%
COc1ccc(C2COc3cc(O)ccc3C2)c(O)c1OC (centres undefined)	-2.2%	-2.1%[57.5 µM]	.	.	.
Cc1ccc(Nc2c(-c3ccc(C)o3)nc3cccc(C)n23)cc1	?	7.94µM*	4.5%	39.4%	-25.6%
CCOC(=O)c1ccc(NC(=O)c2nc(S(=O)(=O)Cc3ccccc3)ncc2Cl)cc1	3.5%	2.0%	23.1%	-8.5%	?
Cc1ccc(-n2ncc3c(NC4CCCC4)ncnc32)cc1	0.9%	-12.2%	?	7.94µM*	0.5%
Cc1ccccc1C(=O)N1CCc2cc(N3CCC(NC(=O)Cc4ccccc4)C3)ccc21 (centres undefined)	.	-14.2%	.	.	.
CC(C)(C)C1CCC(C(=O)Nc2ccc(S(=O)(=O)Nc3nccs3)cc2)CC1 (centres undefined)	.	9.2%	.	.	.
CCOc1ccc(/C=C/c2nc3ccccc3n2S(=O)(=O)c2cccc(Cl)c2)cc1	-17.0%	5.01µM*	6.31µM*	12.6µM*	-14.4%
COc1ccc(CNC(=O)C2CCN(C(=O)c3cnn(-c4ccccc4)c3-n3cccc3)CC2)cc1	-0.1%	89.1µM*	-8.2%	0.8%	5.7%
Cc1ccc(CS(=O)(=O)c2ncc(Cl)c(C(=O)Nc3nc4ccc(C)cc4s3)n2)cc1	8.8%	12.5%	-14.4%	-19.7%	25.1µM*
SMILES	FH mod	NTMT1 inhibitor	p53null 39C kill	p53null 32C kill	OvCa metastasis
CC1CCCCN1CCNC(=O)c1ccc(Cn2c(SCc3ccccc3)nc3cccnc32)cc1 (centres undefined)	-11.3%	?	15.8µM*	12.6µM*	i
COc1cc(C2c3c(-c4cc(C)ccc4O)n[nH]c3C(=O)N2Cc2ccco2)cc(OC)c1OC (centres undefined)	22.4µM*	7.3%	5.5%	25.9%	3.9%
O=C(Nc1nc2nc(-c3ccccc3)cc(=O)n2[nH]1)c1ccc(Cl)cc1	3.9%	50.1µM*	-18.6%	-3.7%	6.0%
CCOC(=O)N1CCN(C(=O)c2ccc3c(c2)N(Cc2cc(C)ccc2C)C(=O)c2ccccc2S3=O)CC1 (centres undefined)	-17.4%	89.1µM*	-8.8%	3.1%	i
CCCC1CCC(C(=O)Nc2ccc(S(=O)(=O)Nc3nccs3)cc2)CC1 (centres undefined)	.	8.6%	.	.	.
CC(C)C(=O)Oc1ccc(CO)cc1[C@H](CCN(C(C)C)C(C)C)c1ccccc1	?	21.5µM*!	.	.	-13.7%
CC1(C)O[C@]23C[C@H]1C[C@H](OC(=O)c1ccoc1)[C@]2(C)[C@@H](OC(=O)c1ccoc1)CCC3(C)O (some centres undefined)	-8.4%[53.3 µM]	-11.7%[29.8 µM]	.	.	.
CN(C)C/C=C/C(=O)Nc1cc2c(Nc3ccc(F)c(Cl)c3)ncnc2cc1O[C@H]1CCOC1	.	3.16µM*	.	.	.
CCOc1ccc(C(=O)c2cn(CC(=O)Nc3cc(OC)cc(OC)c3)c3ccc(F)cc3c2=O)cc1	-6.7%	79.4µM*	-7.9%	14.6%	i
Nc1cc(C(F)(F)F)c(-c2nc(N3CCOCC3)nc(N3CCOCC3)n2)cn1	.	2.7%	.	.	.
CN1CCN(Cc2ccc(Nc3ncc(Cl)c(Nc4ccccc4S(=O)(=O)N(C)C)n3)cc2)CC1	0.4%[13.5 µM]	?	.	.	.
CN(Cc1ccc(/C=C/C(=O)NO)cc1)CC12CC3CC(CC(C3)C1)C2	.	15.1%	.	.	.
c1ccc(-n2ncc3c(NC4CCCC4)ncnc32)cc1	-22.3%	-21.3%	?	15.8µM*	-4.8%
CCOc1ccc(-c2cc(C(=O)N3CCN(c4ccc(C)cc4)C(C)C3)c3ccccc3n2)cc1 (centres undefined)	-13.2%	6.2%	?	12.6µM*	4.1%
CC(C)c1nnc(NC(=O)c2nc(S(=O)(=O)Cc3ccccc3)ncc2Cl)s1	-1.8%	-0.1%	?	?	?
CN(Cc1cccs1)c1nc(-c2ccccc2C(F)(F)F)nc2ccccc12	.	4.1%	.	.	.
CSc1ccc(/C=C/c2nc3ccccc3n2S(=O)(=O)c2ccc(F)c(C)c2)cc1	-20.2%	15.8µM*	10µM*	7.94µM*	-0.5%
C[C@H](NCc1ccc(OCc2ccccc2F)cc1)C(N)=O	4.3%	-7.1%[57.5 µM]	.	.	.
Cc1ccc(NC2=C/C(=N\S(=O)(=O)c3cccs3)c3ccccc3C2=O)c(C)c1	.	.	3.55µM*	3.55µM*	.
COc1ccc(OC)c(-c2cc(C(=O)Nc3cnn(Cc4ccc(Cl)cc4Cl)c3)no2)c1	.	.	10µM*	?	?
